Data: PubChem BioAssay (EPA / NIEHS)
“And” between values parts separate entries of the source, which are not always exact repeats. Equal values may be shown once. More than one record can exist for a structure, and the calls need not agree. The source made the active and inactive calls. Rule for the calls: active = hit-call score of the fitted dose curve at least 0.9, where 1 is the maximum; inactive = score below 0.9.

What was measured:
Settings in all cases: mRNA level, 48 h; actives raise or lower the signal
[1] = read-out: Fatty Acid-Binding Protein 1 (FABP1), FABP1 (gene 2168); assay: LTEA_HepaRG_FABP1: Life Technologies and Expression Analysis (LTEA) Assay for Fatty Acid-Binding Protein 1 (FABP1) using HepaRG (AID 2283494)
Summary of the method: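 HepaRG, 48 h post-plating switched to serum-free induction medium, then dosed 48 h (duplicate, 8 pts, ≤100 uM, 0.5% DMSO). RNA → Fluidigm TaqMan qRT-PCR, FABP1 normed to ACTB/GAPDH/POLR2A. Bidirectional curve fit vs DMSO.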

[2] = read-out: Cytochrome P450 4A22 (Homo sapiens) (UniProt Q5TCH4); assay: LTEA_HepaRG_CYP4A22: Life Technologies and Expression Analysis (LTEA) Assay for Cytochrome P450 4A22 (CYP4A22) using HepaRG (AID 2283495)
Summary of the method: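 Differentiated HepaRG cells in serum-free induction medium exposed 48 h in duplicate to eight half-log concentrations up to 100 uM in 0.5% DMSO. CYP4A22 mRNA quantified by TaqMan qRT-PCR, normalized to ACTB, GAPDH and POLR2A; bidirectional fit versus DMSO.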

[3] = read-out: Cytochrome P450 7A1 (Homo sapiens) (UniProt P22680); assay: LTEA_HepaRG_CYP7A1: Life Technologies and Expression Analysis (LTEA) Assay for Cytochrome P450 7A1 (CYP7A1) using HepaRG (AID 2283496)
Summary of the method: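 Gene expression endpoint in human HepaRG liver cells treated for 48 h with test chemicals (up to 100 uM, 0.5% DMSO). Values come from bidirectional concentration-response fitting versus DMSO.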

[4] = read-out: Glutathione S-Transferase (GSTA2), GSTA2 (gene 2939); assay: LTEA_HepaRG_GSTA2: Life Technologies and Expression Analysis (LTEA) Assay for Glutathione S-Transferase (GSTA2) using HepaRG (AID 2283497)
Summary of the method: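 HepaRG, 48 h dosing, 8-pt half-log CRC from 100 uM, 0.5% DMSO vehicle, n=2; RNA → Fluidigm TaqMan qRT-PCR; GSTA2 vs ACTB/GAPDH/POLR2A; gain/loss fit vs DMSO.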

[5] = read-out: Glutamate-cysteine ligase catalytic (GCLC), GCLC (gene 2729); assay: LTEA_HepaRG_GCLC: Life Technologies and Expression Analysis (LTEA) Assay for Glutamate-cysteine ligase catalytic (GCLC) using HepaRG (AID 2283498)
Summary of the method: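 Read-out is GCLC transcript level by Fluidigm-based TaqMan qRT-PCR, normalized to three housekeeping genes and fitted in both directions relative to 0.5% DMSO. Human HepaRG cells received chemicals for 48 h, up to 100 uM.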

[6] = read-out: growth arrest and DNA damage 45 (GADD45G), GADD45G (gene 10912); assay: LTEA_HepaRG_GADD45G: Life Technologies and Expression Analysis (LTEA) Assay for growth arrest and DNA damage 45 (GADD45G) using HepaRG (AID 2283499)
Summary of the method: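 Differentiated human HepaRG cells, 48 h post-plating, exposed 48 h in serum-free induction medium to 8 half-log concentrations (top 100 uM, 0.5% DMSO) in duplicate. GADD45G mRNA measured by Fluidigm TaqMan qRT-PCR, normalized to ACTB, GAPDH, POLR2A; bidirectional fit versus DMSO.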

[7] = read-out: Glutamate-cysteine ligase regulatory (GCLM), GCLM (gene 2730); assay: LTEA_HepaRG_GCLM: Life Technologies and Expression Analysis (LTEA) Assay for Glutamate-cysteine ligase regulatory (GCLM) using HepaRG (AID 2283500)
Summary of the method: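 Human liver HepaRG cultures receive test chemicals for 48 hours at up to 100 uM in 0.5% DMSO. GCLM expression is measured by qRT-PCR and analysed for increases or decreases against vehicle.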

[8] = read-out: Glutathione S-transferase M3 (GSTM3), GSTM3 (gene 2947); assay: LTEA_HepaRG_GSTM3: Life Technologies and Expression Analysis (LTEA) Assay for Glutathione S-transferase M3 (GSTM3) using HepaRG (AID 2283501)
Summary of the method: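 Differentiated human HepaRG cells were exposed in duplicate for 48 h in serum-free induction medium, 8 points from 100 uM top in half-log steps, 0.5% DMSO. GSTM3 mRNA was measured by TaqMan qRT-PCR, normalized to ACTB, GAPDH and POLR2A; bidirectional fit versus DMSO.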

[9] = read-out: Heat shock 70 kDa protein 1 (HSPA1A), gene 3303; assay: LTEA_HepaRG_HSPA1A: Life Technologies and Expression Analysis (LTEA) Assay for Heat shock 70 kDa protein 1 (HSPA1A) using HepaRG (AID 2283502)
Summary of the method: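 HSPA1A induction in human HepaRG liver cells is measured after 48 h of chemical treatment (100 uM maximum, 0.5% DMSO vehicle). Expression comes from qRT-PCR normalized to endogenous controls.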

[10] = read-out: 3-Hydroxy-3-Methylglutaryl-CoA Synthase 2 (HMGCS2), HMGCS2 (gene 3158); assay: LTEA_HepaRG_HMGCS2: Life Technologies and Expression Analysis (LTEA) Assay for 3-Hydroxy-3-Methylglutaryl-CoA Synthase 2 (HMGCS2) using HepaRG (AID 2283504)
Summary of the method: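 Human HepaRG cells in serum-free induction medium were exposed in duplicate for 48 h to 8-point half-log series from 100 uM top in 0.5% DMSO. HMGCS2 mRNA measured by TaqMan qRT-PCR, normalised to ACTB, GAPDH, POLR2A; bidirectional fit versus DMSO.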

[11] = read-out: HGF (gene 3082); assay: LTEA_HepaRG_HGF: Life Technologies and Expression Analysis (LTEA) Assay for Hepatocyte Growth Facto (HGF) using HepaRG (AID 2283505)
Summary of the method: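 Differentiated HepaRG cells in serum-free induction medium exposed 48 h in duplicate, 8 half-log concentrations from 100 uM in 0.5% DMSO. HGF mRNA by qRT-PCR, normalised to ACTB, GAPDH, POLR2A; bidirectional fitting.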

[12] = read-out: Insulin Like Growth Factor 1 (IGF1), IGF1 (gene 3479); assay: LTEA_HepaRG_IGF1: Life Technologies and Expression Analysis (LTEA) Assay for Insulin Like Growth Factor 1 (IGF1) using HepaRG (AID 2283506)
Summary of the method: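 Using human HepaRG liver cells, IGF1 transcript induction or suppression is measured 48 h after dosing across eight concentrations capped at 100 uM. Values derive from bidirectional concentration-response fitting with DMSO as baseline.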

[13] = read-out: Intercellular Adhesion Molecule 1 (ICAM1), ICAM1 (gene 3383); assay: LTEA_HepaRG_ICAM1: Life Technologies and Expression Analysis (LTEA) Assay for Intercellular Adhesion Molecule 1 (ICAM1) using HepaRG (AID 2283507)
Summary of the method: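 Differentiated human HepaRG cells in serum-free induction medium exposed 48 h in duplicate to 8 half-log concentrations (top 100 uM, 0.5% DMSO). ICAM1 mRNA quantified by TaqMan qRT-PCR, normalized to ACTB, GAPDH and POLR2A; bidirectional fitting versus DMSO.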

[14] = read-out: Insulin-like growth factor-binding protein 1 (IGFBP1), IGFBP1 (gene 3484); assay: LTEA_HepaRG_IGFBP1: Life Technologies and Expression Analysis (LTEA) Assay for Insulin-like growth factor-binding protein 1 (IGFBP1) using HepaRG (AID 2283508)
Summary of the method: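 HepaRG cells, plated 48 h then switched to serum-free induction medium, exposed in duplicate for 48 h to 8-point half-log series from 100 uM in 0.5% DMSO. mRNA measured by qRT-PCR, normalized to ACTB/GAPDH/POLR2A; bidirectional fit versus DMSO.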

[15] = read-out: Interleukin 6 (IL6), IL6 (gene 3569); assay: LTEA_HepaRG_IL6: Life Technologies and Expression Analysis (LTEA) Assay for Interleukin 6 (IL6) using HepaRG (AID 2283509)
Summary of the method: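 HepaRG, ~100,000 cells/well, 48 h pre-culture; serum-free induction medium; cmpd 8-pt half-log from 100 uM, 0.5% DMSO, duplicate, 48 h. Lysis in RLT, TaqMan qRT-PCR; gain or loss vs DMSO.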

[16] = read-out: Interleukin 6 Receptor (IL6R), IL6R (gene 3570); assay: LTEA_HepaRG_IL6R: Life Technologies and Expression Analysis (LTEA) Assay for Interleukin 6 Receptor (IL6R) using HepaRG (AID 2283510);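 for AC50: TaqMan qRT-PCR signal normalized to ACTB GAPDH and POLR2A housekeeping genes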
Summary of the method: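 Concentration-response in human liver HepaRG cells: eight concentrations from 100 uM downward by half-logs, 48 h exposure, 0.5% DMSO vehicle. IL6R mRNA change measured by qRT-PCR and fitted in both directions relative to vehicle.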

[17] = read-out: Potassium channel subfamily K member 1 (KCNK1), KCNK1 (gene 3775); assay: LTEA_HepaRG_KCNK1: Life Technologies and Expression Analysis (LTEA) Assay for Potassium channel subfamily K member 1 (KCNK1) using HepaRG (AID 2283511)
Summary of the method: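 Gain or loss of KCNK1 mRNA is the read-out, quantified by qRT-PCR against three housekeeping genes after 48 h chemical treatment of human HepaRG liver cells. Concentrations ran from 100 uM downward in half-log steps, vehicle 0.5% DMSO.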

[18] = read-out: Keratin 19 (KRT19), KRT19 (gene 3880); assay: LTEA_HepaRG_KRT19: Life Technologies and Expression Analysis (LTEA) Assay for Keratin 19 (KRT19) using HepaRG (AID 2283512)
Summary of the method: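 Differentiated HepaRG cells in serum-free induction medium, exposed 48 h in duplicate to 8 half-log concentrations up to 100 uM in 0.5% DMSO. KRT19 mRNA by qRT-PCR, normalized to ACTB, GAPDH, POLR2A; bidirectional fit vs DMSO.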

[19] = read-out: JUN Transcription Factor, JUN (gene 3725); assay: LTEA_HepaRG_JUN: Life Technologies and Expression Analysis (LTEA) Assay for JUN Transcription Factor using HepaRG (AID 2283513)
Summary of the method: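 Human HepaRG liver cells receive test chemicals in 0.5% DMSO for 48 h across an eight-point range topping at 100 uM. Expression changes in JUN are scored in both directions against the DMSO vehicle.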

[20] = read-out: Hypoxia-inducible factor 1-alpha (Homo sapiens) (UniProt Q16665); assay: LTEA_HepaRG_HIF1A: Life Technologies and Expression Analysis (LTEA) Assay for Hypoxia-inducible factor 1 (HIF1A) Trancription factor using HepaRG (AID 2283503)
Summary of the method: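 HepaRG, 48 h exposure, 8-pt half-log series from 100 uM, 0.5% DMSO vehicle, duplicates. Readout: HIF1A transcript by qRT-PCR (Fluidigm array), housekeeping-normalised. Bidirectional curve fit vs DMSO baseline.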

Measured: AC50

Chain of Hypoxia-inducible factor 1-alpha (Homo sapiens) (Q16665 whole entry, looked up): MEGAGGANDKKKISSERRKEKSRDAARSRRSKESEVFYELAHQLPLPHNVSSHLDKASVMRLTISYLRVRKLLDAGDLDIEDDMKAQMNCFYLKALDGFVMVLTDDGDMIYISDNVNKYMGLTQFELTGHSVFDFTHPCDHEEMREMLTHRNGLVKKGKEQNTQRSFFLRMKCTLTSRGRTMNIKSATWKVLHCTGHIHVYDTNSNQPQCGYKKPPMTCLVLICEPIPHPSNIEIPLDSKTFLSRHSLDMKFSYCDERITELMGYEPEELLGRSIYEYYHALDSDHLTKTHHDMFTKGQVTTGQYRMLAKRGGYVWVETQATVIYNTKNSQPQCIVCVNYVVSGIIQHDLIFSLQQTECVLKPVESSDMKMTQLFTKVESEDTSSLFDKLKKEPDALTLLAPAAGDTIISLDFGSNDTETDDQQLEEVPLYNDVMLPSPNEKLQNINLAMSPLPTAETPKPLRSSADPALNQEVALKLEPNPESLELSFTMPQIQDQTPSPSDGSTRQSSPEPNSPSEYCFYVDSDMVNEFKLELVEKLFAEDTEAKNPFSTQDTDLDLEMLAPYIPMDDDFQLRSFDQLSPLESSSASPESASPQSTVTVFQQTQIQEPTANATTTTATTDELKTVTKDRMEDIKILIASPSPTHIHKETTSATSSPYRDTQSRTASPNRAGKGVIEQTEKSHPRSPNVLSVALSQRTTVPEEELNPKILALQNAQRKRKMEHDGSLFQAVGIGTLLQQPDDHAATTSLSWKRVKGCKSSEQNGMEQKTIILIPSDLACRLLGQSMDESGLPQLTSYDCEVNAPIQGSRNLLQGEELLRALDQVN

CO/C=C(/C(=O)OC)c1ccccc1Oc1cc(Oc2ccccc2C#N)ncn1
active: [1] 82.4 µM and 75.6 µM and 73.2 µM | [2] 76.3 µM and 66.9 µM and 65.6 µM | [3] 93.4 µM and 94.1 µM and 87.4 µM | [4] 81.5 µM and 81 µM and 78.7 µM | [6] 78 µM and 80.2 µM and 73.5 µM | [7] 75.6 µM and 63.3 µM and 71.8 µM | [8] 83.1 µM | [9] 83.4 µM | [10] 77.1 µM and 76.2 µM and 72.6 µM | [12] 79.8 µM and 62.8 µM and 74 µM | [13] 83.5 µM and 87.8 µM and 88.9 µM | [14] 63.6 µM and 72.5 µM and 76.7 µM | [15] 81.4 µM and 80.9 µM and 82.8 µM | [18] 61.1 µM and 37.1 µM and 50 µM
inactive: [5] | [8] | [9] | [11] | [16] | [17] | [19]

N#Cc1nn(-c2c(Cl)cc(C(F)(F)F)cc2Cl)c(N)c1S(=O)C(F)(F)F (stereo not given)
inactive: [5] | [13] | [17]
active: [1] 24.1 µM | [2] 26.2 µM | [3] 35 µM | [4] 32 µM | [6] 31.5 µM | [7] 29.1 µM | [8] 80.8 µM | [9] 11.9 µM | [20] 79.5 µM | [10] 38.3 µM | [11] 90.3 µM | [12] 13.4 µM | [14] 47.7 µM | [15] 44.8 µM | [16] 91.4 µM | [18] 12.6 µM | [19] 50.2 µM

CNC(=S)S
inactive: [1] | [2] | [3] | [4] | [5] | [6] | [7] | [8] | [9] | [10] | [11] | [12] | [13] | [14] | [15] | [16] | [17] | [18] | [19]
